Assay results as given in PubChem BioAssay.
Activity calls are given as the source filed them.

Key:
[1] = test system: Plasmodium falciparum Sir2 (PF13_0152, Sir2A); experiment: Plasmodium falciparum Sir2A binding compounds – biochemical, small-molecule microarray, 635 nm fluorescence, primary screen (AID 1098); conditions: fluorescence 635 nm, higher = more signal;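 also: score merges spot fluorescence intensity with its signal-to-noise ratio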
[2] = probe aDKK1 binding to arrayed compounds – biochemical, biotinylated probe, 635/667 nm fluorescence, primary screen (AID 1099); conditions: small-molecule microarray, higher = more signal;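 also: score merges 667nm spot fluorescence with signal to noise across triplicate slides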
[3] = probe aCHRDL2 binding to arrayed compounds – biochemical, biotinylated probe, 635/667 nm fluorescence, primary screen (AID 1100); conditions: small-molecule microarray, higher = more signal
[4] = change in splice reporter luminescence, either direction, cell-based, HEK293, spliceosome inhibition project, primary screen (AID 1101); conditions: HEK293 splicing luciferase reporter, 24 h, higher = more signal, called active from +8 up or from −8 down;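 also: HEK293 cells carrying a splicing-competent luciferase reporter gene; test concentration not given here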
[5] = molecular target: Fibroblast growth factor 10 (Homo sapiens) (UniProt O15520); experiment: compounds binding fibroblast growth factor 10 – biochemical, small-molecule microarray, 635 nm fluorescence, primary screen (AID 1102); conditions: FGF10 binding, fluorescence 635 nm, higher = more signal
[6] = test system: glycogen synthase kinase-3 (GSK3A per assay name; protocol says GSK3B); experiment: compounds binding glycogen synthase kinase-3 – biochemical, small-molecule microarray, 635 nm fluorescence, GSK3A, primary screen (AID 1103); conditions: fluorescence 635 nm, higher = more signal; also: the record names both GSK3A and GSK3B
[7] = molecular target: Epidermal growth factor receptor (Homo sapiens) (UniProt P00533); experiment: compounds binding epidermal growth factor receptor – biochemical, small-molecule microarray, 635 nm fluorescence, primary screen (AID 1104); conditions: EGFR binding, higher = more signal;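 also: score merges 667 nm emission intensity with spot signal to noise over triplicate slides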
[8] = molecular target: Follistatin-related protein 3 (Homo sapiens) (UniProt O95633); experiment: compounds binding follistatin-related protein 3 – biochemical, small-molecule microarray, 635 nm fluorescence, primary screen (AID 1105); conditions: FSTL3 binding, higher = more signal;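 also: score merges emission near 667 nm and signal to noise per printed spot across three slides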
[9] = molecular target: Dickkopf-related protein 1 (Homo sapiens) (UniProt O94907); experiment: small molecules binding DKK1 protein – biochemical, small-molecule microarray, 635 nm fluorescence scan, primary screen (AID 1106); conditions: higher = more signal;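 also: score merges emission near 667 nm with signal to noise over three replicate slides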
[10] = test system: Inhibin beta A chain (activin A); experiment: small molecules binding activin A – biochemical, small-molecule microarray, 635 nm fluorescence scan, primary screen (AID 1107); conditions: INHBA, higher = more signal;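 also: mouse activin A protein probed at 4.33 µg/mL on printed slides; score merges bound-protein fluorescence near 667 nm with spot signal-to-noise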
[11] = test system: Human papillomavirus type 1a protein E7 (residues 44-93); experiment: small molecules binding HPV E7 44-93 – biochemical, small-molecule microarray, residues 44-93, 635 nm fluorescence, primary screen (AID 1108); conditions: fluorescence 635 nm, higher = more signal;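 also: E7 fragment applied at 1 µg/mL in TBST for 1 h at 4 C; score combines spot fluorescence with its signal to noise ratio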
[12] = hepatitis C replication reporter changes, two-sided – Huh7 cells, luciferase reporter, HCV replication inhibitor project, primary screen (AID 1109); conditions: Huh7 HCV replicon luciferase reporter, 48 h; higher = more signal;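 also: huh7 hepatoma cells harbouring a luciferase neomycin HCV replicon reporter; luciferase luminescence as measure of HCV replicon replication; test concentration not given here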
[13] = molecular target: Left-right determination factor 2 (Homo sapiens) (UniProt O00292); experiment: small molecules binding LEFTY2 protein – biochemical, small-molecule microarray, 635 nm fluorescence scan, primary screen (AID 1110); conditions: higher = more signal
[14] = molecular target: Calmodulin-1 (Homo sapiens) (UniProt P0DP23); experiment: small molecules binding calmodulin-1 with EGTA – biochemical, small-molecule microarray, Cy5-labelled CALM1, profiling panel (AID 1111); conditions: Cy5-CALM1 binding fluorescence, higher = more signal;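 also: labelled calmodulin applied in Tris saline Tween buffer holding calcium plus EGTA and DTT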
[15] = molecular target: Calmodulin-1 (Homo sapiens) (UniProt P0DP23); experiment: small molecules binding Ca-loaded calmodulin-1 – biochemical, small-molecule microarray, Cy5-labelled CALM1, plus calcium, artefact control for SMM control-protein annotation, profiling panel (AID 1112); conditions: Cy5-CALM1 binding fluorescence, higher = more signal;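 also: score merges spot fluorescence with signal to noise from triplicate slides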
[16] = probe aWnt5a binding to arrayed compounds – biochemical, biotinylated probe, 635/667 nm fluorescence, primary screen (AID 1113); conditions: small-molecule microarray, higher = more signal;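 also: score merges 667 nm fluorescence intensity with signal-to-noise per printed feature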
[17] = probe aShh binding to arrayed compounds – biochemical, biotinylated probe, 635/667 nm fluorescence, primary screen (AID 1114); conditions: small-molecule microarray, higher = more signal;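 also: probe is biotin-labelled aShh protein from a stem cell growth factor screen; measures binding of labelled protein to compounds printed on the slide; score merges feature fluorescence at 667 nm with signal-to-noise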
[18] = probe aNog binding to arrayed compounds – biochemical, biotinylated probe, 635/667 nm fluorescence, primary screen (AID 1115); conditions: small-molecule microarray, higher = more signal;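 also: probe is biotinylated aNog protein used at 0.15 µg/mL for 1 h at 4 C; z-score combines 667 nm fluorescence of each spot with its signal to noise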
[19] = molecular target: Torsin-1A-interacting protein 1 (Homo sapiens) (UniProt Q5JTV8); experiment: compound microarray binding of lysate hLAP1 – cell lysate, small-molecule microarray, COS7 lysate, 635/667 nm fluorescence, primary screen (AID 1116); conditions: 635 nm fluorescence, higher = more signal
[20] = molecular target: Alpha-bungarotoxin (Bungarus multicinctus) (UniProt P60615); experiment: compounds binding labelled alpha-BTX control protein – biochemical, small-molecule microarray, Alexa647 label, 635/667 nm fluorescence, artefact control for SMM control protein annotation, profiling panel (AID 1117); conditions: alpha-BTX-A647 binding fluorescence, higher = more signal
Chain of Alpha-bungarotoxin (Bungarus multicinctus) (P60615 whole entry, looked up): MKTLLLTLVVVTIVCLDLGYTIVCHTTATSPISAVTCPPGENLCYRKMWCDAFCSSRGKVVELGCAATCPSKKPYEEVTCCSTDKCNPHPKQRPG

Chain of Left-right determination factor 2 (Homo sapiens) (O00292 whole entry, looked up): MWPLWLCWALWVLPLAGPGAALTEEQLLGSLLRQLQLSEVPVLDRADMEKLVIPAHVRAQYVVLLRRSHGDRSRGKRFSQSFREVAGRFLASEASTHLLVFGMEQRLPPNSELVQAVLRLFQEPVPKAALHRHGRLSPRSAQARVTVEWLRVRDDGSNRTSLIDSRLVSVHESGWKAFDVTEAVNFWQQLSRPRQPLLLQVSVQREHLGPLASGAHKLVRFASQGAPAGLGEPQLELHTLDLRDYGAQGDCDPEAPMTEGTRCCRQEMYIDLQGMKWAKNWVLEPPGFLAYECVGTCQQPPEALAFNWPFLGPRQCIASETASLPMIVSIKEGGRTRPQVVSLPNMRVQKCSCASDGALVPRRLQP
Chain of Torsin-1A-interacting protein 1 (Homo sapiens) (Q5JTV8 whole entry, looked up): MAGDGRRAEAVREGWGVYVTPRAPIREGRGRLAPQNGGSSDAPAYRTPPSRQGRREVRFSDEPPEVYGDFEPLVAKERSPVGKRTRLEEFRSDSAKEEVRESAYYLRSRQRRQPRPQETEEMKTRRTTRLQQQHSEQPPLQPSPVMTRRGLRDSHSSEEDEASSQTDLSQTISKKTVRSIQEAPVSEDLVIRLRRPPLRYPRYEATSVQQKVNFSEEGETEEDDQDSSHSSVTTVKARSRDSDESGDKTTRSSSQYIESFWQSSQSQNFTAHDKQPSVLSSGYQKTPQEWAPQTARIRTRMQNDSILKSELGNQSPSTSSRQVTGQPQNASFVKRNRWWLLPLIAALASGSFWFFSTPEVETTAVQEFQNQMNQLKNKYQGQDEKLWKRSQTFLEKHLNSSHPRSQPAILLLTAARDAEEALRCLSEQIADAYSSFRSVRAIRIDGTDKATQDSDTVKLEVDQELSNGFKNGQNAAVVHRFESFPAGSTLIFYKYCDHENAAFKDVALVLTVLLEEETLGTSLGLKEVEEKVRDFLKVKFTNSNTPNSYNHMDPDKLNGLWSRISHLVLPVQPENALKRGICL
Chain of Fibroblast growth factor 10 (Homo sapiens) (O15520 whole entry, looked up): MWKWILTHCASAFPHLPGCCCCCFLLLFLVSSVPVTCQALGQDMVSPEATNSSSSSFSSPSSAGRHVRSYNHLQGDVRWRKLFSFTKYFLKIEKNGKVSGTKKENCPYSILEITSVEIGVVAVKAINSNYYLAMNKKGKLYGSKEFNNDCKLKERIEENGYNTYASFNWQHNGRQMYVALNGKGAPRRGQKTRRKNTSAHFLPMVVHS
Chain of Follistatin-related protein 3 (Homo sapiens) (O95633 whole entry, looked up): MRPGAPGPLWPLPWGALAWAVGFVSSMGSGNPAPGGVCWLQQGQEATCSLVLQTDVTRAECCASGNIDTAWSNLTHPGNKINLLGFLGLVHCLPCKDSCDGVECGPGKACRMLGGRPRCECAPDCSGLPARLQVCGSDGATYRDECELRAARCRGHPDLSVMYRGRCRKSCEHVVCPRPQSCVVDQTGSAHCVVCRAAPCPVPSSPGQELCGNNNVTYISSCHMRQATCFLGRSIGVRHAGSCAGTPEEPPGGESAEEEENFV
Chain of Epidermal growth factor receptor (Homo sapiens) (P00533 whole entry, looked up): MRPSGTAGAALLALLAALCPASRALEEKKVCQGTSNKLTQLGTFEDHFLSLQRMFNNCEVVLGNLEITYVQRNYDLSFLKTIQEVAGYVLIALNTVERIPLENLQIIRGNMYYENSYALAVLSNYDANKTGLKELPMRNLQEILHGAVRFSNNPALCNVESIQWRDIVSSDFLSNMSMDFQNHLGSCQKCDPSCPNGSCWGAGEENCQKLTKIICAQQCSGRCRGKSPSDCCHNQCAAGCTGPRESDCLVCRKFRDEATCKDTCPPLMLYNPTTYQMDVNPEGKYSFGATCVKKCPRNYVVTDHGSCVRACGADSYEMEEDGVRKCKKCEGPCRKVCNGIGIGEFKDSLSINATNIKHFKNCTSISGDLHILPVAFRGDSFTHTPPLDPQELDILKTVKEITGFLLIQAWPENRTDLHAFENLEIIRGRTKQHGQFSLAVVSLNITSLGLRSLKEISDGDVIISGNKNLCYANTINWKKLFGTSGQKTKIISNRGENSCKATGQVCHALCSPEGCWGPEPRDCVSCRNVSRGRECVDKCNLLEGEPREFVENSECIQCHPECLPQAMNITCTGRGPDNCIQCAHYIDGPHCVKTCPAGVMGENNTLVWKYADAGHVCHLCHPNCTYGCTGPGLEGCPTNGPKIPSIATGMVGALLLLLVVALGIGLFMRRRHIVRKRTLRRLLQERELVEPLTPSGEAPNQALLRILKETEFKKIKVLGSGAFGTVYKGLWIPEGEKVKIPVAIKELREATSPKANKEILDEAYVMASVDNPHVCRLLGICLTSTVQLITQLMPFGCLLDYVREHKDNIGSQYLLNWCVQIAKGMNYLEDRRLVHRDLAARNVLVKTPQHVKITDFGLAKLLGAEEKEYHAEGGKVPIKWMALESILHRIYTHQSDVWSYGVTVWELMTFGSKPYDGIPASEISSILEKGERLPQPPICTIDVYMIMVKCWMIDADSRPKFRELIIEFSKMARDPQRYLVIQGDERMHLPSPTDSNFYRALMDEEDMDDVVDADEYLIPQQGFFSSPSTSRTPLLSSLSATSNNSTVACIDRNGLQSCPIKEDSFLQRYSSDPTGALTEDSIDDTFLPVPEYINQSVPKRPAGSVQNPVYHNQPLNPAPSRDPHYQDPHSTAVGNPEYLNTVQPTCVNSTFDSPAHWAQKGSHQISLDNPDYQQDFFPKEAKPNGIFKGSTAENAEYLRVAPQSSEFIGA
Chain of Dickkopf-related protein 1 (Homo sapiens) (O94907 whole entry, looked up): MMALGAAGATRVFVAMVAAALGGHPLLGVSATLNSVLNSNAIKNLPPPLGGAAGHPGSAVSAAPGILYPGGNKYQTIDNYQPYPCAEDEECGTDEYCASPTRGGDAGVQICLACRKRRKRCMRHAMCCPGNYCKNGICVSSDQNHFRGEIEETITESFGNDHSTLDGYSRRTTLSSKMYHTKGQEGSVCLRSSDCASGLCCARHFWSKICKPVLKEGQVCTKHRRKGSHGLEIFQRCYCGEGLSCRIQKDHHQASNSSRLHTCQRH

| Structure (SMILES) | composite z-score [1] | composite z-score [2] | composite z-score [3] | z-score [4] | composite z-score [5] | composite z-score [6] | composite z-score [7] | composite z-score [8] | composite z-score [9] | composite z-score [10] | composite z-score [11] | z-score [12] | composite z-score [13] | composite z-score [14] | composite z-score [15] | composite z-score [16] | composite z-score [17] | composite z-score [18] | composite z-score [19] | composite z-score [20] |
| --- | --- | --- | --- | --- | --- | --- | --- | --- | --- | --- | --- | --- | --- | --- | --- | --- | --- | --- | --- | --- |
| COc1cc2c(cc1OC)CN(C(=O)[C@H]1[C@@H]3C(=O)O[C@@H](c4ccccc4)[C@@H](c4ccccc4)N3[C@@H](c3ccc(O)cc3)[C@]13C(=O)Nc1ccc(C#CC4=CCCCC4)cc13)CC2 | 1.32 | 0.817 | 0.785 | -0.58 (inactive) | 1.14 | 1.29 | 0.405 | 1.43 | 0.779 | -0.301 | 0.282 | -1.67 | 1.07 | 1.61 | 0.0648 | 0.133 | -0.0146 | -0.315 | 0.885 | 1.67 |
| C=CCOC(=O)[C@@H]1[C@H]2C(=O)O[C@H](c3ccccc3)[C@H](c3ccccc3)N2[C@H](c2ccc(OCCOC(=O)[C@@H]3C[C@@H]4C(=O)N[C@@H](CCCC[N+](C)(C)C)C(=O)N4[C@@H]3c3cccc(OCCO)c3)cc2)[C@@]12C(=O)Nc1ccc(I)cc12 | 1.09 | 0.0616 | 0.0011 | -0.874 (inactive) | 0.591 | 1.19 | 0.779 | 1.25 | 0.985 | 0.195 | 0.741 | -2.48 | 0.692 | 1.02 | 0.0416 | -0.0512 | -0.0146 | 0.886 | 0.897 | 1.59 |
| C=CCOC(=O)[C@H]1[C@@H]2C(=O)O[C@@H](c3ccccc3)[C@@H](c3ccccc3)N2[C@@H](c2ccc(OCCOC(=O)[C@H]3C[C@H]4C(=O)N[C@@H](CC(C)C)C(=O)N4[C@H]3c3ccc(O)cc3)cc2)[C@]12C(=O)Nc1ccc(I)cc12 | 1.5 | -0.271 | -0.3 | -0.281 (inactive) | 1.4 | 1.3 | 0.748 | 1.15 | 1.23 | 0.12 | 1.41 | -0.86 | 0.644 | 0.321 | -0.388 | 0.0597 | 0.0469 | 0.13 | 1.78 | 1.82 |
| CC(C)C[C@H]1NC(=O)[C@@]23C(=O)N[C@@H](Cc4ccccc4)C2[C@H](C)[C@@]2(C)O[C@H]2C3/C=C/C/C=C\CNC(=O)[C@H](Cc2ccccc2)NC1=O (stereo not given in full) | 0.777 | -0.283 | -0.471 | 0.000958 (inactive) | 0.903 | 0.47 | 0.447 | 0.816 | 0.599 | 0.867 | 1.06 | -1.32 | 0.452 | -0.434 | -0.578 | -0.0735 | -0.0553 | -0.194 | -0.225 | -0.0973 |
| O=C1O[C@H](c2ccccc2)[C@H](c2ccccc2)N2[C@H]1[C@@H](C(=O)O)[C@]1(C(=O)Nc3ccc(C#CCCO)cc31)[C@H]2c1ccc(O)cc1 | 0.218 | 1.13 | 1.14 | -0.765 (inactive) | -0.378 | -0.222 | -0.289 | -0.321 | -0.572 | 1.18 | -0.038 | 0.101 | -0.603 | 0.415 | 0.869 | 0.0044 | -0.0324 | 1.08 | 0.846 | 0.0639 |
| CC(C)[C@@H](CO)NC(=O)[C@H]1[C@@H](c2ccccc2)N(c2ccccc2)O[C@@H]1C | 0.008 | -0.343 | -0.343 | -0.18 (inactive) | -0.123 | -0.418 | -0.0881 | -0.218 | 0.227 | 0.197 | 0.0503 | 0.0505 | 0.28 | -0.31 | -0.354 | -0.148 | -0.186 | -0.181 | 0.382 | 0.0366 |
| O=C1O[C@@H](c2ccccc2)[C@@H](c2ccccc2)N2[C@@H](c3ccccc3OCCO)[C@]3(C(=O)Nc4ccc(C#CC5=CCCCC5)cc43)[C@@H](C(=O)Nc3nc4ccccc4s3)[C@H]12 | 1.5 | 0.0826 | -0.0401 | -0.459 (inactive) | 1.32 | 1.29 | 0.463 | 1.23 | 0.619 | 0.137 | 1.4 | -2.52 | 0.501 | 1.32 | 0.337 | -0.0084 | 0.356 | -0.167 | 0.705 | 1.32 |
| COc1cc(OC)c(C(O)C2C=CC3C(=O)NC(=O)C3N2Nc2ccc(Cl)cc2Cl)cc1Br (stereo not given) | 1.38 | 2.08 | 1.16 | 2.41 (inactive) | 0.0245 | 0.0735 | -0.142 | 0.498 | -0.985 | 0.312 | 1.09 | -1.66 | -0.75 | 2.09 | 0.436 | -0.0685 | 0.0875 | 1.61 | 1.38 | 1.27 |
| COCCCNC(=O)C1N=C(c2ccc(OCCCO)cc2)N(c2ccccc2)O1 (stereo not given) | 0.87 | 0.0045 | 0.203 | -0.27 (inactive) | 1.3 | 0.781 | 0.241 | 0.784 | 0.383 | -0.6 | 1.41 | -1.46 | 0.382 | 1.08 | 0.131 | -0.0286 | -0.0035 | 0.752 | 0.477 | 0.649 |
| C=C(COC)/C(=C/C[C@H](OC(=O)c1ccncc1)c1ccc(OCCO)cc1)c1cnc2ccccc2c1 | 1.24 | 0.159 | -0.106 | -1.02 (inactive) | 1.36 | 1.07 | 1.26 | 1.55 | 1.01 | 1.61 | 1.46 | -1.63 | 1.07 | 0.447 | -0.669 | 0.0328 | 0.171 | -0.456 | 0.78 | 2.8 |
| O=C1O[C@H](c2ccccc2)[C@H](c2ccccc2)N2[C@H]1[C@@H](C(=O)Nc1nc3ccccc3s1)[C@]1(C(=O)Nc3ccc(C#CCCO)cc31)[C@H]2c1ccc(OCCO)cc1 | 1.59 | -0.198 | -0.144 | -0.0209 (inactive) | 1.33 | 1.31 | 0.468 | 1.14 | 0.379 | 0.408 | 1.39 | -1.65 | 0.436 | 1.26 | 0.0502 | 0.0927 | 0.184 | 1.15 | 1.07 | 0.753 |
